# Source: PubChem (National Center for Advancing Translational Sciences (NCATS))
# Pf growth 48h: Primary qHTS for delayed death inhibitors of the malarial parasite plastid, 48 hour incubation | P. falciparum luciferase growth in erythrocytes, 48 h | Potency, µM (highest dose often 28.7 µM), for the others: at the top dose activity change, negative = inhibition, most hits filed as inhibitors | actives 5.9% (n = 310,000) | AID 504832, 2011; further: potency means the concentration at half of the fitted maximal effect; on the % scale 0 is the no-effect control and ±100 the full control effect
#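 Luminescence readout; reporter = integrated firefly luciferase in P. falciparum. RBC culture at 2% hematocrit, 0.1% parasitemia final, 37 C/5% CO2; decreased signal taken as growth inhibition.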
# Pf growth 96h: Primary qHTS for delayed death inhibitors of the malarial parasite plastid, 96 hour incubation; P. falciparum luciferase reporter growth, 96 h; Potency, µM (doses to about 28.7 µM), inactives show top-dose activity change, negative = inhibition, usual class: inhibitors; actives 6.9% (n = 320,000); AID 504834, 2011; further: potency means the concentration at half of the fitted maximal effect; on the % scale 0 is the no-effect control and ±100 the full control effect
#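 Cell-based qHTS: luciferase-tagged P. falciparum in erythrocytes (2% hematocrit, 0.05% parasitemia final) incubated with compounds for 96 hours, 37 C, 5% CO2; luciferase detection reagent then added and luminescence measured.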
# Cycloheximide cs: Cycloheximide Counterscreen for Small Molecule Inhibitors of Shiga Toxin; actives 12% (n = 300,000); max response, %; cell reporter, cycloheximide protein synthesis inhibition counterscreen; in the data active means max response mostly above about 13%, no sharp cut-off; inactive means mostly below about 14%; further: read at 38.3 µM for the half of the compounds with a filed dose; 0% is about no effect
# Shiga inhibitor: A qHTS for Small Molecule Inhibitors of Shiga Toxin | Vero cells, Shiga toxin protein synthesis inhibition reporter | inhibition, % at 38.7 µM | actives 9.2% (n = 290,000); in the data active means inhibition mostly above about 28%, no sharp cut-off; inactive means mostly below about 43%; further: 0% is about no effect
# LmPK inhibitor: qHTS Assay for Inhibitors of Leishmania Mexicana Pyruvate Kinase (LmPK) | Q27686 | purified LmPK, Kinase-Glo ATP luminescence, 1 h | Potency, µM (top dose mostly 57.5 µM), for the others: top-dose activity change, negative = inhibition, hits mostly inhibitors | actives 0.37% (n = 290,000) | AID 1721, 2009; further: potency means the concentration at half of the fitted maximal effect; on the % scale 0 is the no-effect control and ±100 the full control effect
# Target sequence (Q27686 whole entry, looked up): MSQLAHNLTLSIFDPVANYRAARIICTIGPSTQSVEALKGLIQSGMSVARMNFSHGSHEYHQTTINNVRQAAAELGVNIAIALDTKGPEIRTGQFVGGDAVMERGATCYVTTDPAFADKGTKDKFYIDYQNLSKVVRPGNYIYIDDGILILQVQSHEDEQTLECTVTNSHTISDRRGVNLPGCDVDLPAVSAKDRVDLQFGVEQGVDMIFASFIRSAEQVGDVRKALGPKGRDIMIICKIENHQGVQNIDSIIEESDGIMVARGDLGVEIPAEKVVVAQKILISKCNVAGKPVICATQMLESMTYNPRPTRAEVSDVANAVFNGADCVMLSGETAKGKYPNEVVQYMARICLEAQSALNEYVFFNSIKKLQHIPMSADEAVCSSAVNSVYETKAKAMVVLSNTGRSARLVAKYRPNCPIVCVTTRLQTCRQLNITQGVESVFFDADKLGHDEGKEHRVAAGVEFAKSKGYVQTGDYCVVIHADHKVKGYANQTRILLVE
#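 In 50 mM imidazole pH 7.2 with 7 mM MgCl2, LmPK (0.1 nM) turned over PEP (0.5 mM) and ADP (0.1 mM) for 1 h at room temperature. Luciferase read-out of ATP.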
# An asterisk follows results filed as active; u = inconclusive; x = no result shown; [ ] = another dose, or the depositor's remark. This is a sample that favours compounds with a hit; in the whole collection about 22% have one here. Unless noted, the call rests on the fitted dose curve; in most records, active means well fitted inhibition curve with a large enough effect; inconclusive means small, poorly fitted or top-dose-only effect, or another doubt; inactive means no such curve, though single readings can be large or run the other way.
SMILES,Pf growth 48h,Pf growth 96h,Cycloheximide cs,Shiga inhibitor,LmPK inhibitor
COc1cccc(/C=N/c2nc3ccccc3[nH]2)c1O,-3%,-23%,2,-11,u
CCOC(=O)c1nn(-c2ccc(OCC)cc2)c2nc(-c3cccc(OC)c3)c(C#N)c(=O)n12,12%,u,5,-4,-1%
CC(NC(=O)c1cc2cc(Br)ccc2oc1=N)c1ccccc1 (configuration not stated),u,-13%,-2,15,-2%
Cc1ccc(NC(=O)NCCN2CCCCC2)cc1,4%,-25%,8.8*,-2,0%
Cc1c(Cl)cccc1NC(=S)NCC(C)C,u,3.3µM*,-5,-11,0%
COc1cc(/C=C2\SC(=S)N(NS(=O)(=O)c3ccc(C)cc3)C2=O)cc(OC)c1OC,4.7µM*,u,1,11,-2%
COc1ccccc1-c1cc(C(=O)NN)[nH]n1,-23%,2%,11,17,-7%
CN1C(=O)c2ccc(C(=O)Nc3ccc4c(c3)OCO4)cc2C1=O,20%,43%,24*,38,-4%
CCCNC(=O)C(Cc1ccccc1F)NC(=O)c1ccc(C#N)cc1 (configuration not stated),-9%,41%,x,x,x
Cc1cnc(C(=O)Nc2nc(-c3ccccc3)cs2)cn1,21%,u,-2,4,3%
CC1CC1C(=O)OCC(=O)NNC(=O)c1ccc([N+](=O)[O-])cc1 (configuration not stated),-22%,-19%,x,x,x
COc1ccc(S(=O)(=O)N2c3ccccc3NC(=O)CC2C)cc1 (configuration not stated),12%,68%,-4,17,-10%
COc1ccc2nc(C)cc(NCc3cccc(C(F)(F)F)c3)c2c1,0.93µM*,u,-4,-12,1%
Nc1ccc2c(c1)C(=O)N(CC1CCCO1)C2=O (configuration not stated),59%,x,15,35,2%
O=C(c1cccc(F)c1)N1CCN(S(=O)(=O)c2ccccc2)CC1,x,x,-2,-10,4%
CCN(Cc1nc2ccccc2c(=O)[nH]1)C(=O)c1cccc(S(=O)(=O)N2CCc3ccccc32)c1,10µM*,u,x,x,x
COc1ccc(-c2cnc3nc[nH]c(=O)c3n2)cc1,45%,-30%,8,34,-2%
COc1ccc(OC)c(NC(=O)c2cnn(-c3ccccc3)c2C)c1,u,u,8,27,-5%
Cc1ccc(S(=O)(=O)N2N=C3CCCCC3C2(O)C(F)(F)F)cc1 (configuration not stated),u,25%,4,53,-1%
O=c1c2ccccc2c(C=Nc2ccc(Cl)cn2)c(O)n1-c1cc(Cl)ccc1N1CCOCC1,6%,u,0,-5,1%
O=C(CSc1ccc2nnc(-c3cccnc3)n2n1)NCc1ccco1,x,-17%,3,-19,15%
Cc1cccc(C(=O)OCN2C(=O)c3ccccc3C2=O)c1[N+](=O)[O-],26%,30%,1,-35,-5%
O=C(NCCCn1cccn1)C1CCC(=O)N(CCc2ccccc2)C1 (configuration not stated),-2%,-13%,-2,-6,-7%
CC1(C)Cc2cccc(OCC(=O)N3CCN(S(=O)(=O)c4ccc(F)cc4)CC3)c2O1,u,9.3µM*,-3,-10,6%
COC(=O)C1=CN(Cc2ccc(OC)cc2)C=C(C(=O)OC)C1c1ccsc1,7.4µM*,38%,-1,5,1%
SMILES,Pf growth 48h,Pf growth 96h,Cycloheximide cs,Shiga inhibitor,LmPK inhibitor
CC(=O)c1sc(Nc2ccc(C)cc2)nc1C,29%,-5%,15,13,1%
Cc1noc(C)c1-c1ccc2ncnc(NCc3ccc(C(F)(F)F)o3)c2c1,x,x,12,16,x
CCC(c1nnnn1Cc1ccc(OC)cc1)N(CCCO)Cc1cc2cc3c(cc2[nH]c1=O)OCO3 (configuration not stated),u,x,-1,26,-7%
O=c1[nH]c(-c2ccccn2)nc2ccccc12,-54%,u,44*,105,-20%
O=C(NCc1nnnn1-c1ccc(F)c(F)c1)c1cc2ccccc2o1,-2%,-14%,x,x,x
CCOc1ccc(CCNC(=O)CSc2n[nH]c(N)n2)cc1OCC,3%,10%,-4,2,4%
CCN1C(=O)[C@H]2[C@@H](c3ccc(-c4ccccc4)c(OC)c3)N[C@@](Cc3ccccc3)(C(=O)OC)[C@H]2C1=O,1.9µM*,0.66µM*,x,x,x
COc1cccc(-c2noc(CCC(=O)Nc3cccnc3)n2)c1,69%,x,25*,77,4%
CCN1CCN(c2ncc(C(=O)N3CCCc4ccccc43)c3ccccc23)CC1,u,12µM*,-3,-19,2%
CCOC(=O)CNC(=O)CSc1nccn1Cc1ccco1,4%,39%,-2,-8,2%
COc1ccc(C2(C)NC(=O)N(CC(=O)Nc3ccc(S(=O)(=O)N4CCCC4)cc3)C2=O)cc1 (configuration not stated),-7%,-11%,-2,-15,-2%
Cc1ccc(COc2ccc(-c3nnco3)cc2)cc1,x,138%,40*,67*,1%
COc1ccc(-n2c(=O)c(CCC(=O)N(C)Cc3cccs3)nc3ccccc32)cc1,13µM*,u,x,x,x
CCc1nnc(NC(=O)c2ncc(Cl)c(Cl)c2Cl)s1,4%,30%,14,22,-5%
O=C(c1cc2c(=O)n3ccccc3nc2s1)N1CCN(Cc2ccc3c(c2)OCO3)CC1,-12%,6.6µM*,-1,-2,4%
CN(CC(=O)Nc1ccccc1F)Cc1cccs1,24%,48%,8,8,-6%
CC(C(=O)N1c2ccccc2CCc2ccccc21)n1nnc(-c2ccc(N(C)C)cc2)n1 (configuration not stated),7.4µM*,1%,-1,-13,3%
COCCN(C(=O)c1ccco1)c1nnc(-c2ccc(OC)c(OC)c2)s1,27%,-24%,-2,-3,0%
O=C(Nc1ccccc1C(=O)NC(Cc1ccccc1)C(=O)NC1CCCCC1)c1ccccc1 (configuration not stated),10µM*,u,-1,-5,1%
O=C(c1ccco1)N1CCN(C(=O)c2cc3ccccc3oc2=O)CC1,10%,-15%,-2,-5,0%
CCCCOc1ccc(C(=O)N2CCNC(=O)C2)cc1,37%,28%,-3,-3,-3%
Cc1ccc(C(=O)N2N=C(c3ccc(Br)cc3)CC2c2ccccc2O)cc1 (configuration not stated),u,10µM*,13*,6,-7%
COCCN(CC(=O)Nc1cccc(C)c1C)C(=O)Cn1c(=O)cnc2ccccc21,-27%,2%,x,x,x
CCCCCNc1nc(N2CCCC2)c2c(c1C#N)CCN(C)C2,4.1µM*,0%,-10,-18,1%
O=C1CSC(c2ccccn2)N1c1ccc(C(F)(F)F)cc1 (configuration not stated),2.9µM*,u,-5,10,4%
O=C1C(Cc2ccccc2)S/C(=N/N=C/c2ccco2)N1c1ccccc1 (configuration not stated),8%,0.26µM*,6,-7,5%
